As a reminder, the inhibition is the drop in the measured response relative to a control, in per cent.

Drawing on PubChem BioAssay AID504558 (Broad Institute, 2011), this text covers inhibition for 28 molecules.

Screen size: about 350,000 compounds; about 2,400 (0.69%) were called active. The list comes from a sample in which actives are over-represented; it also holds similar structures and randomly drawn compounds. Values without a mark were called inactive. No stated cut-off is given here; in the data, active means inhibition above about 41%; inconclusive means no clear call, values can overlap the other calls; inactive means below that.

The test in a line: blockers of LMP1-induced NF-kB reporter signal – cell-based, luminescence, single point, primary screen (AID 504558).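 Further: 0% = neutral control wells and 100% = reference inhibitor control.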 The note with it: LMP1-induced NF-kappaB luciferase reporter cells, at 12.5 µM, active compounds read high. (In general: In a reporter assay the amount or activity of a reporter protein is the signal.)
For the molecule `CSc1nnc2ccc(-c3ccc(C)cc3)nn12`, the inhibition is 2.32%.
With `CSc1cc(C)[nH]c(=O)n1` the figure was -0.805%.
Under `CCCCCC(=O)N1C[C@H](O)[C@@H](n2cc(COC(=O)c3ccccc3)nn2)C[C@@H]1c1ccc(C)cc1` stands -2.09%.
Under `COc1cccc(/C=C/C(=O)Nc2ccc3c(c2)OCCO3)c1` stands 58.7% (active); under `C[C@@H]1CN([C@H](C)CO)S(=O)(=O)c2ccc(C#CC3CCCCC3)cc2O[C@H]1CN(C)C(=O)Cc1ccncc1`, -11.3%.
As to `CCc1nnc(NC(=O)c2cc(S(=O)(=O)N3CCCCC3)ccc2C)s1`, the inhibition was 2.74%.
Under `Cn1nccc1C(=O)NC1CCCc2c1cnn2-c1ccccc1F` (stereo not drawn) stands 28.4%; under `Cc1ccc(S(=O)(=O)/N=C2\C=C(NS(=O)(=O)c3ccc(C)cc3)C(=O)c3ccccc32)cc1`, -0.482%.
Under `NS(=O)(=O)c1cccc(NC(=O)CN2CCCc3ccccc32)c1` stands -3.3%; under `O=C(CNC(=O)C(c1ccccc1)c1ccccc1)N/N=C\c1ccc2c(c1)OCO2`, -3.07%.
With `CC(Sc1ccc(S(=O)(=O)N2CCN(C)CC2)cn1)C(=O)NC1CCCC(C)C1C` (stereo not drawn) the figure was -17.5%; with `CSc1nc(-c2ccccc2)nc(C(Cl)Cl)n1`, 85.7% (active).
As for `C[C@@H]1CN([C@@H](C)CO)C(=O)CCCn2nncc2CO[C@H]1CN(C)Cc1ccc(C(F)(F)F)cc1`, the inhibition was -1.15%.
Under `COCCCN1C(=O)C(CC(=O)NCc2cccs2)CC(C(=O)N2CCOCC2)=C1C` (stereo not drawn) stands -3.59%; under `COC(=O)c1ccc(NCc2cc(O)ccc2O)cc1`, -94.1%; under `Cc1ccsc1C(=O)OCC(=O)Nc1cccc(F)c1`, -4.47%.
Consider `CC(C)c1cc(N=O)cc(C(C)C)c1O`, for which the inhibition is 11.3%.
With `CC(C)n1cnc2c(Nc3cccc(Cl)c3)nc(N(CCO)CCCO)nc21` the figure was -2.02%; with `CN(c1ccc2nc3ccccc3c(=O)n2n1)C1CCCCC1`, 76% (active); with `O=C(CCN1CCN(C/C=C/c2ccccc2)CC1)Nc1ccccc1Cl`, 5.35%.
With `COc1cc2c(cc1OC)CN(CC(=O)Nc1ccc(F)cc1)CC2` the figure was 9.89%.
Under `CCOc1ccc(S(=O)(=O)N2CCN(C(=S)NCC3CCCO3)CC2)cc1` (stereo not drawn) stands -0.069%; under `O=C(NCc1ccccc1Cl)C1CCCN1S(=O)(=O)c1ccc(F)cc1` (stereo not drawn), 45.2% (active); under `CC1(c2cccc(N)c2)OCCO1`, -20.7%.
For the molecule `O=C(CN1C(=O)c2ccccc2S1(=O)=O)N1CCc2ccccc21`, the inhibition is 71.7% (active).
Under `CCOc1ccc(N/C=C/C(=O)c2ccccc2)cc1` stands 82.1% (active).
With `CC1(C)CN(Cc2cccnc2)C(=O)[C@H]1CC(=O)Nc1ccc(Br)cc1` the figure was -4.33%; with `C[C@H]1CN([C@@H](C)CO)C(=O)CCCn2cc(nn2)CO[C@@H]1CN(C)C(=O)Nc1ccccc1`, -0.0595%.
